Test results published in PubChem BioAssay (EPA / NIEHS).
Activity calls are given as the source filed them. How the source made its calls: active means hit-call score of the fitted dose curve at least 0.9, where 1 is the maximum; inactive means score below 0.9.

Columns and labels:
Conditions in all cases: mRNA level, 48 h; actives raise or lower the signal
[1] = read-out: ABC Transporter (ABCC2), ABCC2 (gene 1244); assay: LTEA_HepaRG_ABCC2: Life Technologies and Expression Analysis (LTEA) Assay for ABC Transporter (ABCC2) using HepaRG (AID 2283464)
How it was run: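 HepaRG cells were plated 48 h, switched to serum-free induction medium, then exposed in duplicate for 48 h to 8 concentrations (top 100 uM, half-log steps, 0.5% DMSO). ABCC2 mRNA was measured by qRT-PCR normalized to ACTB/GAPDH/POLR2A; bidirectional fitting versus DMSO.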

[2] = read-out: Broad substrate specificity ATP-binding cassette transporter ABCG2 (Homo sapiens) (UniProt Q9UNQ0); assay: LTEA_HepaRG_ABCG2: Life Technologies and Expression Analysis (LTEA) Assay for ABC Transporter (ABCG2) using HepaRG (AID 2283465)
How it was run: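 Gene expression of ABCG2 in HepaRG liver cells is quantified by qRT-PCR following 48 h exposure across an eight-point series topping at 100 uM. Values come from bidirectional fitting relative to DMSO vehicle.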

[3] = read-out: ATP-citrate lyase (ACLY), ACLY (gene 47); assay: LTEA_HepaRG_ACLY: Life Technologies and Expression Analysis (LTEA) Assay for ATP-citrate lyase (ACLY) using HepaRG (AID 2283466)
How it was run: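 ACLY expression changes in human HepaRG liver cells are quantified by qRT-PCR after 48 h exposure to test chemicals (maximum 100 uM, half-log steps). Values are fitted in both directions relative to 0.5% DMSO vehicle.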

[4] = read-out: Peroxisomal acyl-coenzyme A oxidase 1 (ACOX1) gene, ACOX1 (gene 51); assay: LTEA_HepaRG_ACOX1: Life Technologies and Expression Analysis (LTEA) Assay for Peroxisomal acyl-coenzyme A oxidase 1 (ACOX1) gene using HepaRG (AID 2283467)
How it was run: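 Human HepaRG hepatic cultures, 48 h treatment with test chemicals up to 100 uM. ACOX1 expression read by qRT-PCR relative to 0.5% DMSO vehicle.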

[5] = read-out: Alkaline Phosphatase, Placental (ALPP) gene, ALPP (gene 250); assay: LTEA_HepaRG_ALPP: Life Technologies and Expression Analysis (LTEA) Assay for Alkaline Phosphatase, Placental (ALPP) gene using HepaRG (AID 2283468)
How it was run: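 Differentiated human HepaRG cells were plated and cultured 48 h, then exposed in duplicate for 48 h in serum-free induction medium to eight half-log concentrations from 100 uM in 0.5% DMSO. ALPP mRNA was measured by TaqMan qRT-PCR, normalized to ACTB, GAPDH, POLR2A.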

[6] = read-out: Bcl-2 (BAD) gene, BAD (gene 572); assay: LTEA_HepaRG_BAD: Life Technologies and Expression Analysis (LTEA) Assay for Bcl-2 (BAD) gene using HepaRG (AID 2283469)
How it was run: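 Activity values reflect up- or down-regulation of BAD mRNA in human HepaRG hepatic cells treated 48 h in serum-free medium, with eight-point half-log dosing capped at 100 uM and 0.5% DMSO vehicle.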

[7] = read-out: Bcl-2 (BAX) gene, BAX (gene 581); assay: LTEA_HepaRG_BAX: Life Technologies and Expression Analysis (LTEA) Assay for Bcl-2 (BAX) gene using HepaRG (AID 2283470)
How it was run: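 Gene expression measured by Fluidigm qRT-PCR with three housekeeping genes for normalisation. HepaRG cells, plated 48 h beforehand, treated 48 h at up to 100 uM (8-point, half-log) in 0.5% DMSO. Bidirectional fitting versus DMSO.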

[8] = read-out: adenosine kinase (ADK) gene, ADK (gene 132); assay: LTEA_HepaRG_ADK: Life Technologies and Expression Analysis (LTEA) Assay for adenosine kinase (ADK) gene using HepaRG (AID 2283471)
How it was run: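 HepaRG (human liver), 48 h chemical exposure, 8-pt half-log series, top 100 uM, 0.5% DMSO vehicle. Readout: ADK mRNA by qRT-PCR vs housekeeping genes; bidirectional curve fit relative to DMSO baseline.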

[9] = read-out: Alpha-fetoprotein (AFP) gene, AFP (gene 174); assay: LTEA_HepaRG_AFP: Life Technologies and Expression Analysis (LTEA) Assay for Alpha-fetoprotein (AFP) gene using HepaRG (AID 2283472)
How it was run: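 AFP transcript measured by TaqMan qRT-PCR with three housekeeping genes for normalization, after 48 h chemical treatment of HepaRG cells (top 100 uM, half-log steps, 0.5% DMSO). Gain or loss fitted against vehicle.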

[10] = read-out: BCL2L11 (gene 10018); assay: LTEA_HepaRG_BCL2L11: Life Technologies and Expression Analysis (LTEA) Assay for Bcl-2 (BCL2L11) gene using HepaRG (AID 2283473)
How it was run: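 Differentiated human HepaRG cells in serum-free induction medium were exposed in duplicate for 48 h to eight concentrations (top 100 uM, half-log steps, 0.5% DMSO). BCL2L11 mRNA was quantified by TaqMan qRT-PCR, normalized to ACTB/GAPDH/POLR2A, bidirectional fit versus DMSO.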

[11] = read-out: Apolipoprotein A-V (APOA5) gene, APOA5 (gene 116519); assay: LTEA_HepaRG_APOA5: Life Technologies and Expression Analysis (LTEA) Assay for Apolipoprotein A-V (APOA5) gene using HepaRG (AID 2283474)
How it was run: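 Differentiated human HepaRG cells were exposed in duplicate for 48 h to eight half-log concentrations from 100 uM in 0.5% DMSO. APOA5 mRNA was quantified by TaqMan qRT-PCR, normalized to ACTB, GAPDH and POLR2A, and fitted bidirectionally against DMSO.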

[12] = read-out: Bcl-2 (BID) gene, BID (gene 637); assay: LTEA_HepaRG_BID: Life Technologies and Expression Analysis (LTEA) Assay for Bcl-2 (BID) gene using HepaRG (AID 2283476)
How it was run: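 Duplicate 48 h treatments of HepaRG cells in serum-free induction medium spanned 100 uM downward in half-log steps, 0.5% DMSO. Transcript change quantified by qRT-PCR against three housekeeping genes, fitted up or down versus DMSO.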

[13] = read-out: Caspase-3 (Homo sapiens) (UniProt P42574); assay: LTEA_HepaRG_CASP3: Life Technologies and Expression Analysis (LTEA) Assay for cysteine-aspartic acid protease (CASP3) using HepaRG (AID 2283477)
How it was run: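 Differentiated human HepaRG cells in serum-free induction medium were exposed 48 h to 8-point half-log concentrations from 100 uM (0.5% DMSO vehicle). CASP3 mRNA was measured by qRT-PCR, normalised to ACTB, GAPDH and POLR2A, with bidirectional fitting against DMSO.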

[14] = read-out: Cytochrome P450 (CYP24A1), CYP24A1 (gene 1591); assay: LTEA_HepaRG_CYP24A1: Life Technologies and Expression Analysis (LTEA) Assay for Cytochrome P450 (CYP24A1) using HepaRG (AID 2283478)
How it was run: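 Differentiated HepaRG cells, pre-cultured 48 h, were exposed in duplicate for 48 h in serum-free induction medium to 8 half-log concentrations (top 100 uM, 0.5% DMSO). CYP24A1 mRNA was quantified by TaqMan qRT-PCR, normalized to ACTB/GAPDH/POLR2A, fitted bidirectionally versus DMSO.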

[15] = read-out: Cytochrome P450 (CYP1A2), CYP1A2 (gene 1544); assay: LTEA_HepaRG_CYP1A2: Life Technologies and Expression Analysis (LTEA) Assay for Cytochrome P450 (CYP1A2) using HepaRG (AID 2283479)
How it was run: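 Differentiated human HepaRG cells in serum-free induction medium were exposed in duplicate for 48 h to 8-point half-log concentrations up to 100 uM in 0.5% DMSO. CYP1A2 mRNA measured by qRT-PCR, normalized to ACTB, GAPDH, POLR2A; bidirectional fit vs DMSO.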

[16] = read-out: cysteine-aspartic acid protease (CASP8), CASP8 (gene 841); assay: LTEA_HepaRG_CASP8: Life Technologies and Expression Analysis (LTEA) Assay for cysteine-aspartic acid protease (CASP8) using HepaRG (AID 2283480)
How it was run: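 Concentration-response in duplicate up to 100 uM (half-log steps, 0.5% DMSO) on differentiated HepaRG cultures for 48 h. Expression change of CASP8 mRNA is determined by TaqMan qRT-PCR with housekeeping-gene normalization.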

[17] = read-out: Cytochrome P450 (CYP2B6), CYP2B6 (gene 1555); assay: LTEA_HepaRG_CYP2B6: Life Technologies and Expression Analysis (LTEA) Assay for Cytochrome P450 (CYP2B6) using HepaRG (AID 2283481)
How it was run: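 Differentiated HepaRG cells, serum-free induction medium, exposed 48 h in duplicate to 8-point half-log concentrations from 100 uM in 0.5% DMSO. CYP2B6 mRNA by qRT-PCR, normalized to ACTB, GAPDH, POLR2A; bidirectional fit versus DMSO.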

[18] = read-out: CYP2C8 (gene 1558); assay: LTEA_HepaRG_CYP2C8: Life Technologies and Expression Analysis (LTEA) Assay for CYP2C8 using HepaRG (AID 2283483)
How it was run: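 This is a transcriptional endpoint in HepaRG cultures: 48 h exposure, highest concentration 100 uM. CYP2C8 mRNA is quantified by TaqMan qRT-PCR.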

[19] = read-out: Cytochrome P450 2C19 (Homo sapiens) (UniProt P33261); assay: LTEA_HepaRG_CYP2C19: Life Technologies and Expression Analysis (LTEA) Assay for CYP2C19 using HepaRG (AID 2283482)
How it was run: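 Differentiated human HepaRG cells were exposed for 48 h in serum-free induction medium to 8 concentrations (top 100 uM, half-log steps, 0.5% DMSO). CYP2C19 mRNA was measured by qRT-PCR, normalized to ACTB/GAPDH/POLR2A, and fitted bidirectionally against DMSO.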

Chain of Caspase-3 (Homo sapiens) (P42574 whole entry, looked up): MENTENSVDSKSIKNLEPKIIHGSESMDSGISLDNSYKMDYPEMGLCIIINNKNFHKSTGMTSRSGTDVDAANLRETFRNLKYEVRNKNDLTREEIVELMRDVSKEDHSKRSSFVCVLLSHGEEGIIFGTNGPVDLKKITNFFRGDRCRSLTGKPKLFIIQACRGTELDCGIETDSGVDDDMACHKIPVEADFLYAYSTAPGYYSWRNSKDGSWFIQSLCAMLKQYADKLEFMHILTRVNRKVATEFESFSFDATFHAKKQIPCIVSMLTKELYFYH
Chain of Broad substrate specificity ATP-binding cassette transporter ABCG2 (Homo sapiens) (Q9UNQ0 whole entry, looked up): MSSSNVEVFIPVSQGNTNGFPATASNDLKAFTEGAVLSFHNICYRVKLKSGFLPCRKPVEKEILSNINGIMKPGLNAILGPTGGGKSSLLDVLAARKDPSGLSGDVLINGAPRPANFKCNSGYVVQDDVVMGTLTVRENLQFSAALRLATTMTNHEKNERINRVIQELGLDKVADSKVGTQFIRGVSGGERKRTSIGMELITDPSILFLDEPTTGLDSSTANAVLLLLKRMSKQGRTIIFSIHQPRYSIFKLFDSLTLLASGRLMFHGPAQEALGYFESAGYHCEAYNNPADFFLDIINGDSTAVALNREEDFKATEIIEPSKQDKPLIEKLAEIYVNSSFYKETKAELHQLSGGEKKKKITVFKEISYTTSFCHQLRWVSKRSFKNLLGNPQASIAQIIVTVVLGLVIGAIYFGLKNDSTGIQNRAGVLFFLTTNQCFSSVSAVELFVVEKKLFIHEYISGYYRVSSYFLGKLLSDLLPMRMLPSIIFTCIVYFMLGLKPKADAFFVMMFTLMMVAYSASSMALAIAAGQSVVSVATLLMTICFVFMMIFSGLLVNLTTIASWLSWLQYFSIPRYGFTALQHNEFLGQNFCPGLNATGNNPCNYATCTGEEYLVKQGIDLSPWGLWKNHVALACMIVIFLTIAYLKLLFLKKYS
Chain of Cytochrome P450 2C19 (Homo sapiens) (P33261 whole entry, looked up): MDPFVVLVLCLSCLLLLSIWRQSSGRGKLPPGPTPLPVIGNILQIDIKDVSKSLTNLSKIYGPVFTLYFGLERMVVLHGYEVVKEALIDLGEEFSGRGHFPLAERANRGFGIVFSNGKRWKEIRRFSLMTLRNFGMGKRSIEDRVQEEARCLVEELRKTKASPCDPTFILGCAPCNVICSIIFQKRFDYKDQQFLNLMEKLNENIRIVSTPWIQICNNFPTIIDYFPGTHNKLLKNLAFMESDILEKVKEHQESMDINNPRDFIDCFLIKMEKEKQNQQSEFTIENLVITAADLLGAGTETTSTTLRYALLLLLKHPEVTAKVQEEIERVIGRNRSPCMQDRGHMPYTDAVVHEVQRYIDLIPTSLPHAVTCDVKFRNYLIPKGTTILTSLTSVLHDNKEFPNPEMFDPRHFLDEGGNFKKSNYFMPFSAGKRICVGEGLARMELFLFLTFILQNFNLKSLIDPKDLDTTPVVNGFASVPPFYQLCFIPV

Structure (SMILES): O=S1(=O)CCCO1
- outcome [1]: inactive
- outcome [2]: inactive
- outcome [3]: inactive
- outcome [4]: inactive
- outcome [5]: inactive
- outcome [6]: inactive
- outcome [7]: inactive
- outcome [8]: inactive
- outcome [9]: inactive
- outcome [10]: inactive
- outcome [11]: inactive
- outcome [12]: inactive
- outcome [13]: inactive
- outcome [14]: inactive
- outcome [15]: inactive
- outcome [16]: inactive
- outcome [17]: inactive
- outcome [18]: inactive

Structure (SMILES): CC(C)CCCCCCOC(=O)C1CCCCC1C(=O)OCCCCCCC(C)C (configuration not stated)
- outcome [1]: inactive
- outcome [2]: inactive
- outcome [3]: inactive
- outcome [4]: inactive
- AC50 [5]: 0.00316 µM (active)
- outcome [6]: inactive
- outcome [7]: inactive
- AC50 [8]: 0.00316 µM (active)
- outcome [9]: inactive
- outcome [10]: inactive
- AC50 [11]: 0.00316 µM (active)
- AC50 [12]: 0.00316 µM (active)
- AC50 [13]: 0.00316 µM (active)
- outcome [14]: inactive
- AC50 [15]: 50 µM (active)
- AC50 [16]: 0.00316 µM (active)
- outcome [17]: inactive
- outcome [18]: inactive

Structure (SMILES): CCCCN1C(=O)[C@@H]([C@H](O)C2CCCCC2)NC(=O)C12CCN(Cc1ccc(Oc3ccc(C(=O)O)cc3)cc1)CC2
- AC50 [1]: 2.88 µM (active)
- AC50 [2]: 1.54 µM (active)
- AC50 [3]: 0.672 µM (active)
- AC50 [4]: 2.79 µM (active)
- AC50 [5]: 7.87 µM (active)
- AC50 [6]: 3.81 µM (active)
- outcome [7]: inactive
- AC50 [8]: 1.01 µM (active)
- AC50 [9]: 3 µM (active)
- AC50 [10]: 4.66 µM (active)
- AC50 [11]: 3.04 µM (active)
- outcome [12]: inactive
- AC50 [13]: 2.23 µM (active)
- AC50 [14]: 9.92 µM (active)
- AC50 [15]: 2.06 µM (active)
- AC50 [16]: 3.02 µM (active)
- AC50 [17]: 1.94 µM (active)
- AC50 [18]: 3.24 µM (active)

Structure (SMILES): OC(Cn1cncn1)(Cn1cncn1)c1ccc(F)cc1F
- outcome [1]: inactive
- outcome [2]: inactive
- outcome [3]: inactive
- outcome [4]: inactive
- outcome [5]: inactive
- outcome [6]: inactive
- outcome [7]: inactive
- outcome [8]: inactive
- outcome [9]: inactive
- outcome [10]: inactive
- outcome [11]: inactive
- outcome [12]: inactive
- outcome [13]: inactive
- outcome [14]: inactive
- outcome [15]: inactive
- outcome [16]: inactive
- AC50 [17]: 27.1 µM (active)
- outcome [19]: inactive
- outcome [18]: inactive

Structure (SMILES): O=C(O)[C@H](O)[C@@H](O)C(=O)O
- outcome [1]: inactive
- outcome [2]: inactive
- outcome [3]: inactive
- outcome [4]: inactive
- outcome [5]: inactive
- outcome [6]: inactive
- outcome [7]: inactive
- outcome [8]: inactive
- outcome [9]: inactive
- outcome [10]: inactive
- outcome [11]: inactive
- outcome [12]: inactive
- outcome [13]: inactive
- outcome [16]: inactive

Structure (SMILES): C[C@]12C=CC(=O)C=C1CC[C@H]1[C@@H]3C[C@@H](O)[C@](O)(C(=O)CO)[C@@]3(C)C[C@H](O)[C@@]12F
- outcome [1]: inactive
- outcome [2]: inactive
- outcome [3]: inactive
- outcome [4]: inactive
- outcome [5]: inactive
- outcome [6]: inactive
- outcome [7]: inactive
- outcome [9]: inactive
- outcome [10]: inactive
- outcome [11]: inactive
- outcome [12]: inactive
- outcome [13]: inactive
- outcome [14]: inactive
- AC50 [15]: 50 µM (active)
- outcome [16]: inactive
- outcome [17]: inactive
- outcome [18]: inactive

Structure (SMILES): CCn1nc(C)c2c1C(=O)NCC(c1ccc(O)cc1)=N2
- outcome [1]: inactive
- outcome [2]: inactive
- outcome [3]: inactive
- outcome [4]: inactive
- outcome [5]: inactive
- outcome [6]: inactive
- outcome [7]: inactive
- outcome [8]: inactive
- outcome [9]: inactive
- outcome [10]: inactive
- outcome [11]: inactive
- outcome [12]: inactive
- outcome [13]: inactive
- outcome [14]: inactive
- AC50 [15]: 34.1 µM (active)
- outcome [16]: inactive
- AC50 [17]: 32.9 µM (active)
- outcome [18]: inactive
